Experimental data: ChEMBL document CHEMBL3988442, “University of Dundee, Small-Polar-MMV Screening Library” (2021)
For some assays here: Potency and affinity values are given separately.

Legend:
Set-up in all cases: scale not given: direction of the effect not stated beside the values
[1] = molecular target: Protein translocase subunit SecA (Escherichia coli (strain K12)) (UniProt P10408); assay: Assay to Identify E. coli SecA ATPase Inhibitors; assay type: functional; conditions: 30 µM
[2] = molecular target: T1, Ubiquitin-activating enzyme e1, putative (Leishmania donovani (strain BPK282A1)) (UniProt E9BSI1); assay: Leishmania donovani Ubiquitin Activating Enzyme (LdE1); assay type: functional; conditions: 30 µM
T1 sequence (whole entry): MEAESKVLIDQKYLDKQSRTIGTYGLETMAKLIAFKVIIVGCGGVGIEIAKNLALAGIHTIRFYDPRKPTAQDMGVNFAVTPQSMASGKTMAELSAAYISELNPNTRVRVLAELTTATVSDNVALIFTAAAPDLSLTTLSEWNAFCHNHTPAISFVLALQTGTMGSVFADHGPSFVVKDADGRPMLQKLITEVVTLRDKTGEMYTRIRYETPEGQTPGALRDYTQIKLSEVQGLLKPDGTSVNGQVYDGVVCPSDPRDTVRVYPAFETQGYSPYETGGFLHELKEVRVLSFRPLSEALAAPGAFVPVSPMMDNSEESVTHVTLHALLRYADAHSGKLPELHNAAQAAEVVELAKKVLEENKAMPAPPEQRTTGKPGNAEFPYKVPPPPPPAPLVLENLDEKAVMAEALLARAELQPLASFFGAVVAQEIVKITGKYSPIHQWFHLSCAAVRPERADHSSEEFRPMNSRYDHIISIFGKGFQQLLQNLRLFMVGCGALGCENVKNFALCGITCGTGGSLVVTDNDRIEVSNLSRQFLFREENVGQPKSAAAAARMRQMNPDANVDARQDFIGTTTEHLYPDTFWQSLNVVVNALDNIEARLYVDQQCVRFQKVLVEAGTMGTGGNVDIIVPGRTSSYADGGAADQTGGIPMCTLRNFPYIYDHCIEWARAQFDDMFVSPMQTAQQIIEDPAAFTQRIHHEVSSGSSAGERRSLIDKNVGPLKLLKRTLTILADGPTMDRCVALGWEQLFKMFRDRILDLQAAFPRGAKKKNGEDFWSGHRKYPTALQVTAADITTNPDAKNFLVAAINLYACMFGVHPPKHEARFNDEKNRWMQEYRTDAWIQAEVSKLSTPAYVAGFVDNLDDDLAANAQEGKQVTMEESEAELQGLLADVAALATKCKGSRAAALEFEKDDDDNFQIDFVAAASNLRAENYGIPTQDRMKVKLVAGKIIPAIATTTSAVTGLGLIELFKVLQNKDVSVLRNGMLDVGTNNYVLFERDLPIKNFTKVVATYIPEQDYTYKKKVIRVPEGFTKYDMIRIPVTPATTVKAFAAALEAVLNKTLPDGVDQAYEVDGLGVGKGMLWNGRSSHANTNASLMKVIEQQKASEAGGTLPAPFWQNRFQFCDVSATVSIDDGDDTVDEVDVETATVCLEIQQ

[3] = molecular target: AMP-activated protein kinase, AMPK (Homo sapiens) (UniProt P54646+O43741+P54619+Q9UGJ0+Q9Y478+Q13131+Q9UGI9); assay: AMP-dependent Kinase enzyme assay. An in vitro enzyme assay that detects ADP turnover that is directly proportional to AMPK activity. This uses naive AMPK that is activated during the assay with MK-8722; assay type: functional; conditions: 30 µM
[4] = molecular target: Sialic acid-binding Ig-like lectin 9 (Homo sapiens) (UniProt Q9Y336); assay: Hs-Siglec9 ALPHAscreen SOP 20170721; conditions: 10 µM
Sequence of Sialic acid-binding Ig-like lectin 9 (Homo sapiens) (Q9Y336 whole entry): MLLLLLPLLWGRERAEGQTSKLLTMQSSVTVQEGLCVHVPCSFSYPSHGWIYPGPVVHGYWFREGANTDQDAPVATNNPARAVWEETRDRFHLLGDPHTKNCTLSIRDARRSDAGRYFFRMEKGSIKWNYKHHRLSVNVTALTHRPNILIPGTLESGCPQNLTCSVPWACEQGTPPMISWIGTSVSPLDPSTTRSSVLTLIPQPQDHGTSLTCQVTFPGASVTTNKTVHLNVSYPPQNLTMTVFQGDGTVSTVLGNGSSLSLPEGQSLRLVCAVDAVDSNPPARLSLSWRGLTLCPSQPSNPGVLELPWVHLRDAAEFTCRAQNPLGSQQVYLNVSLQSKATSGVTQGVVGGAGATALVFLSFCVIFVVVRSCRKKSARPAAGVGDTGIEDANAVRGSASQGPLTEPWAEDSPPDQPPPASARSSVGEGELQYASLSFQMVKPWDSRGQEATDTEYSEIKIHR

Trypanosoma cruzi = assay: Trypanosoma cruzi phosphomannomutase and mannose-1-phosphate guanylyltransferase assay; assay type: functional; conditions: 10 µM
[5] = molecular target: T2, Arginase-2, mitochondrial (Homo sapiens) (UniProt P78540); assay: in vitro enzyme assay to detect the production of urea directly proportional to the activity of Arginase II; assay type: functional; conditions: 33.3 µM; note: in the data most compounds retested in dose-response had high values
T2 sequence (whole entry): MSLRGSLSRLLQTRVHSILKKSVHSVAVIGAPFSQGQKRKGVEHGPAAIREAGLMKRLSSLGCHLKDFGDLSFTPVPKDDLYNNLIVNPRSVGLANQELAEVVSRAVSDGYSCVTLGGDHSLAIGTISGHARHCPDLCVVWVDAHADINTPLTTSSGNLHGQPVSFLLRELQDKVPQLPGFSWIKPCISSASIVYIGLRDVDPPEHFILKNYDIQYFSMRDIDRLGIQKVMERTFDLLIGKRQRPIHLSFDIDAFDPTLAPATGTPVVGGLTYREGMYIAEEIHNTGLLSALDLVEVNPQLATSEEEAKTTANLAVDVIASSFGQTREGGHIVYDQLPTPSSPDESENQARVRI

[6] = molecular target: T3, Proteasome subunit beta (Trypanosoma cruzi) (UniProt O96673); assay: Trypanosoma cruzi proteasome chymotrypsin-like activity (TcProtChymo) assay.; note: in the data most compounds retested in dose-response had high values; assay type: functional; conditions: 9.37 µM
T3 sequence (whole entry): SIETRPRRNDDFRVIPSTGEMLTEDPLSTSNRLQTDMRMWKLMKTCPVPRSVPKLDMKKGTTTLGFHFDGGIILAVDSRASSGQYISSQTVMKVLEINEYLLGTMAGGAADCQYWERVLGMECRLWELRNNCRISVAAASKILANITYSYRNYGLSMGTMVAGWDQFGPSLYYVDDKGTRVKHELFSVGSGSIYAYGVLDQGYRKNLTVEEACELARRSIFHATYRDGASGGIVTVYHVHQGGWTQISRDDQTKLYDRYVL

Homo sapiens = organism: Homo sapiens; assay: To identify inhibition of the IFN signalling (Jak-Stat) pathway via expression of an eGFP reporter gene under the control of an IFN-stimulated response element (ISRE) containing MxA promoter.; assay type: functional; conditions: 30 µM
[7] = molecular target: T4, Tyrosyl-tRNA synthetase, putative (Trypanosoma cruzi (strain CL Brener)) (UniProt Q4DSP6); assay: Trypanosoma cruzi tyrosyl tRNA synthetase (TcYRS) _High Tyrosine SOP; assay type: functional; conditions: 30 µM; note: in the data most compounds retested in dose-response had high values
T4 sequence (whole entry): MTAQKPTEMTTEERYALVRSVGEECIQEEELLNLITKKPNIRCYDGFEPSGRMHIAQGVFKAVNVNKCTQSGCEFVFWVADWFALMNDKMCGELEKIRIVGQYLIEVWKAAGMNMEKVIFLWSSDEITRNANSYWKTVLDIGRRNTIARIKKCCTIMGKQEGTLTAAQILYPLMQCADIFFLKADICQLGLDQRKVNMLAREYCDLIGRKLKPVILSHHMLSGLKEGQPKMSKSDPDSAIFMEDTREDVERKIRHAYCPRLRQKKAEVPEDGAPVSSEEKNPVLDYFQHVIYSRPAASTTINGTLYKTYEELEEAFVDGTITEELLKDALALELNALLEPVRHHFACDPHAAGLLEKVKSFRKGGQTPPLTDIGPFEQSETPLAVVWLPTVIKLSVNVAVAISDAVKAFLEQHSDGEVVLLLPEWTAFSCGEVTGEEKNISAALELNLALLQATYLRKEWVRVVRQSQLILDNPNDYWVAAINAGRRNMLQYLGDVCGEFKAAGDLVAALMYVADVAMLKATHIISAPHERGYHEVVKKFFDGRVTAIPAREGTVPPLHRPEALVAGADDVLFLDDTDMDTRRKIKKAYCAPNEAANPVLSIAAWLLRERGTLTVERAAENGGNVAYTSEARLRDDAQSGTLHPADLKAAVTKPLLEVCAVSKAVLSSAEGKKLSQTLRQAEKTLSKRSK

[8] = molecular target: T4, Tyrosyl-tRNA synthetase, putative (Trypanosoma cruzi (strain CL Brener)); assay: Trypanosoma cruzi tyrosyl tRNA synthetase (TcYRS) SOP; assay type: functional; conditions: 30 µM
[9] = molecular target: Chromo domain-containing protein 1 (Saccharomyces cerevisiae (strain ATCC 204508 / S288c) (Baker's yeast)) (UniProt P32657); assay: ScCHD-1 Enzyme Inhibition Assay; assay type: functional; conditions: 30 µM; note: in the data most compounds retested in dose-response had high values
Sequence of Chromo domain-containing protein 1 (Saccharomyces cerevisiae (strain ATCC 204508 / S288c) (Baker's yeast)) (P32657 whole entry, the tested form may be a part): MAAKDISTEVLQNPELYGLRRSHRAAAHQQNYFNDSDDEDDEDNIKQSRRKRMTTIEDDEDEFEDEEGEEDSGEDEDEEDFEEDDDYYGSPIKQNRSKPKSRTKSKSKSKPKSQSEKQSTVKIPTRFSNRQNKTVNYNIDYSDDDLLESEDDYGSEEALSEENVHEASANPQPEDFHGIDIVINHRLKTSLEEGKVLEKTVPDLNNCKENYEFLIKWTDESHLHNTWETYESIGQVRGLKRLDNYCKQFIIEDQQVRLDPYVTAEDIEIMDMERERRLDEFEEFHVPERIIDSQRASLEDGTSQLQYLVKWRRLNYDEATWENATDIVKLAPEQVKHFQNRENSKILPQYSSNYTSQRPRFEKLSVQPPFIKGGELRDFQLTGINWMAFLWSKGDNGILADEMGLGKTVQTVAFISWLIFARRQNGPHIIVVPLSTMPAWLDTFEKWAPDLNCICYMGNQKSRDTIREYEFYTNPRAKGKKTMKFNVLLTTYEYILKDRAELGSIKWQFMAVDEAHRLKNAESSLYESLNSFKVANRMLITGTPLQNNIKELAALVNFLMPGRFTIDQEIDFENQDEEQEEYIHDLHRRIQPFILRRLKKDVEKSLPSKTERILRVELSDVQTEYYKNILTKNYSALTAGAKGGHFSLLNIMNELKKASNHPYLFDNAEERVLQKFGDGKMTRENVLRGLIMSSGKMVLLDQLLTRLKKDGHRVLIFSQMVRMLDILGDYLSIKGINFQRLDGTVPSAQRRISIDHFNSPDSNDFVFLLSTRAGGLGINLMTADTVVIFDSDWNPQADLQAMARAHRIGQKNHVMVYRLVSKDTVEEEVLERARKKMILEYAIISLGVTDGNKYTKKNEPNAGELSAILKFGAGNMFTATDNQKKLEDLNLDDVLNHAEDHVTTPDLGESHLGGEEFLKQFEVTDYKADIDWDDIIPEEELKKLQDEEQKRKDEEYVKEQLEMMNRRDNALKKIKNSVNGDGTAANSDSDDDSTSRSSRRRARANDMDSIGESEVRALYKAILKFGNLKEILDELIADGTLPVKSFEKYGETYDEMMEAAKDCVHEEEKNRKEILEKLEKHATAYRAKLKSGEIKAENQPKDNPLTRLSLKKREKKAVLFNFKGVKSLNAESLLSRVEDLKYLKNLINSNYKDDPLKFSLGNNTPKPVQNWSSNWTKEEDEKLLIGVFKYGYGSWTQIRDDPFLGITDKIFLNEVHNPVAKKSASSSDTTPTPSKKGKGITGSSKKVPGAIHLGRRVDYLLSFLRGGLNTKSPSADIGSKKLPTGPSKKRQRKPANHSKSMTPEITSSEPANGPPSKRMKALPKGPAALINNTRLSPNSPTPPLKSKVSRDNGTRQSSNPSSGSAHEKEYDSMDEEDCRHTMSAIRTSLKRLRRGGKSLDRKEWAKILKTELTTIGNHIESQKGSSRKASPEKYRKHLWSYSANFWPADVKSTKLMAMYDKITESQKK

Sequence of Protein translocase subunit SecA (Escherichia coli (strain K12)) (P10408 whole entry): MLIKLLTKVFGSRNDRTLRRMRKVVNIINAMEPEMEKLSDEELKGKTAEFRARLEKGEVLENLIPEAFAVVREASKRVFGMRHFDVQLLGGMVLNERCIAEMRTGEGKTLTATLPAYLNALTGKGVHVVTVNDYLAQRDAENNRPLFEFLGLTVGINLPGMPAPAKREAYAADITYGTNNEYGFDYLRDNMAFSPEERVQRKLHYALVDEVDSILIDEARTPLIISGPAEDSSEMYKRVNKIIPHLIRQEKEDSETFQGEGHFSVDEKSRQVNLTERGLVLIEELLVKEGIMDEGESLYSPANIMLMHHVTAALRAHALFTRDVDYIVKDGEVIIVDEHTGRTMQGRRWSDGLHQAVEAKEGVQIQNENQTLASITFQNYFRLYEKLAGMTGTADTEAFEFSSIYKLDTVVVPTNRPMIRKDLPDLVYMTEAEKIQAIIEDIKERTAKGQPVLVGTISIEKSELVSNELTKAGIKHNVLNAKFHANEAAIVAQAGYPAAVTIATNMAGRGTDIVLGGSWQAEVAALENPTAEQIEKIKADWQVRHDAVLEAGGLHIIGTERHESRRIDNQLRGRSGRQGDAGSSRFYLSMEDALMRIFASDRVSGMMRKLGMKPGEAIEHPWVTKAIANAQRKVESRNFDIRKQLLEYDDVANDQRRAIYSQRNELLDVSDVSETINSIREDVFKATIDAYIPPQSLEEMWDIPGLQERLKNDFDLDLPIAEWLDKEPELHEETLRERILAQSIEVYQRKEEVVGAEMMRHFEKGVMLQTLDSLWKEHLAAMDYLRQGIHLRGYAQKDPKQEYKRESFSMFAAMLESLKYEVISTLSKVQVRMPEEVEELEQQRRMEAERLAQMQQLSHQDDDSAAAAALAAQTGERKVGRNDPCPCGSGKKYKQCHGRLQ

Structure (SMILES) | Percent Effect [1] | Percent Effect [2] | Percent Effect [3] | Percent Effect [4] | Percent Effect (Trypanosoma cruzi) | Percent Effect [5] | Percent Effect [6] | Percent Effect (Homo sapiens) | Percent Effect [7] | Percent Effect [8] | Percent Effect [9]
O=S(=O)(CCN1CCOC(Cn2cccn2)C1)C(F)(F)F (configuration not stated) | -0.0845% | 24.1% | 13.4% | -1.22% | 2.97% | -1.5% | 18.4% | 30.2% | 8.33% | 12.7% | 61.7%
CCc1nnc2n1CCN(C(=O)Cc1csc(-c3ccco3)n1)C2 | -4.35% | 15.2% | -5.8% | 9.4% | -1.04% | 3.8% | 8.76% | 13.3% | 4.43% | 11.4% | -4.32%
O=C(Cn1nc(-c2ccc(F)cc2)oc1=O)NCc1ccc(F)cc1 | 0.533% | 10.5% | -7.15% | -1.53% | -7.52% | -6.9% | 13.4% | 21% | 0.49% | 7.32% | -14.3%
NC(=O)C1CCCN(C(=O)c2cnc3c(cnn3C3CCCC3)c2)C1 (configuration not stated) | -8.82% | 15.2% | -8.15% | 18.9% | 12.8% | -3.04% | 3.19% | 19.3% | 6.4% | 24.1% | -11.1%
Cc1cccc(-n2cc(C(=O)N3CCn4c(C)nnc4C3)nn2)c1 | -9.19% | -2.74% | 2.62% | 0.154% | -4.17% | -8.38% | 3% | 21.1% | 3.12% | 1.24% | 0.00385%
CCOC(CC)C(=O)NCc1ccnc(Oc2ccc(F)cc2)c1 (configuration not stated) | -0.936% | -2.7% | -2.91% | 0.458% | -3.28% | 4.29% | 11% | 9.46% | 7.94% | 12.2% | -1.51%
Cc1cc(CN2CCN(CC(O)C(C)(C)C)CC2)no1 (configuration not stated) | 0.683% | 15.2% | -2.9% | 10.4% | 4.63% | 1.52% | 4.83% | 14.7% | 5.42% | 16.5% | -5.62%
Cc1ccc2c(n1)N(C)CCN(C(=O)NC1CC1)C2 | -5.82% | -2.67% | 117% | -1.66% | -7.53% | -57.2% | 4.96% | 18.6% | -3.12% | 5% | -9.39%
COCc1cnc2n1CCN(Cc1cccnc1)C2C (configuration not stated) | -1.07% | 8% | 0.686% | 6.43% | 3.28% | -50.4% | -0.171% | -15.6% | 2.08% | 5% | -2.32%
O=C(COc1coc(CN2CCCC2)cc1=O)NCc1ccccc1Cl | -2.51% | 1.33% | 5.09% | 5.58% | 0.393% | -1.94% | 7.02% | -13.6% | 6.35% | 10.3% | 0.789%
COCCn1cc2c(n1)C(CNCc1ccc(F)cc1)OCC2 (configuration not stated) | -5.93% | 8.11% | -0.136% | -5.65% | -0.195% | 5.42% | 16.8% | -4.69% | 11.9% | 11% | -6.25%
CCc1noc(CN2CCCN(C(N)=O)CC2)n1 | -0.23% | 0% | 5.45% | 11.3% | -6.7% | 4.94% | 5.98% | 21.4% | -1.48% | -8.86% | -6.21%
Cc1cnn(CC(C)NCc2csc(-c3ccsc3)n2)c1 (configuration not stated) | -3.78% | -3.8% | -1.07% | 0.382% | 0.923% | -1.94% | 28.1% | 12.5% | 6.25% | 12.7% | -20.9%
Cn1nccc1C1CCN(Cc2csc(-c3ncccn3)n2)CC1 | -3.65% | 24.3% | -7.27% | 6.8% | 6.96% | -0.554% | 8.08% | 13.2% | 11.9% | 28.1% | -7.46%
CS(=O)(=O)N1CCC(C(=O)NC(Cc2ccsc2)c2nccs2)CC1 (configuration not stated) | -5.37% | 9.46% | 6.1% | -1.37% | -3.36% | -1.16% | 2.65% | 12.9% | 0% | 11.7% | 2.8%
CCN1C(=O)CCC12CCCN(Cc1nccs1)CC2 (configuration not stated) | -5.45% | 8% | 11.7% | 0.513% | 2.56% | -0.699% | 8.37% | 9.53% | 7.45% | 16.7% | -1.64%
CC(C)Oc1cccc(C(=O)C2CCCN(C(=O)c3ccccn3)C2)c1 (configuration not stated) | -2.58% | 0% | -1.81% | 4.35% | -2.12% | -1.91% | 14.3% | 5% | 0.529% | 2.44% | -1.58%
COc1ccc(NC(=O)NCC(O)c2ccc(F)cc2F)c(OC)c1 (configuration not stated) | 0.46% | 3.8% | 1.85% | -3.56% | -4.41% | 10.5% | 13.2% | 12.5% | 3.12% | 10.1% | -20.4%
Cn1ccc(CN2CCC(Oc3ccccc3)CC2)cc1=O | -4.18% | 18.2% | -0.911% | 1.02% | -1.69% | -0.356% | 4.05% | -2.92% | 11.7% | 24.4% | -10.1%
CN(C)C(=O)CN(C)C(=O)c1cnc(Cc2ccc(F)cc2)s1 | -5.52% | 0% | -1.38% | -1.9% | -1.07% | 3.12% | 17.8% | -4.01% | 0.546% | 8.64% | -7.08%
CN(C)CCN1CCO[C@@H]2CN(C(=O)c3cccs3)CC[C@@H]2C1 | -2.95% | 10.8% | 3.88% | 2.08% | -1.27% | -1.59% | 20.3% | 5.44% | 1.08% | 12.8% | -1.74%
O=C([C@H]1CCCO1)N1CCc2ncnc(NC3CC3)c2CC1 | 1.86% | 0% | -0.252% | -2.06% | -5.47% | 5% | 12.4% | 3.34% | 9.9% | 13.4% | -4.91%
